AI-2 QS mod – Vibrio harveyi AI-2 quorum sensing modulators, primary screen, JMH597 strain, luminescence/OD600 ratio | Vibrio harveyi JMH597 AI-2 luminescence/OD600 ratio, 9 h; active compounds read low; strain lacks LuxN and CqsS sensors; 0 = neutral-control median | activity change, % at 7.5 µM | 300,000 compounds, 0.4% hits; in the data active = activity change below about -75%, passing the limit was not always enough;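 also: luminescence divided by OD600 gain over 9 h not by final OD600 alone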
SMARCA2 activ – SMARCA2 (BRM) function activators, primary screen, cell-based, luminescence, high throughput. MG213 cells, MMTV-luciferase reporter, dexamethasone, overnight. activation, % at 9.1 µM. 370,000 compounds, 1% hits. AID 652017, 2013; in the data active = activation above about 7.8%;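 also: 0% = vehicle wells and 100% = reference activator wells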
HSF1 inhib – HSF1 inhibitors in luciferase reporter cells, primary screen, cell-based, NIH3T3, luminescence; AID 2098, 2009; activity change, negative = inhibition, % at 7.5 µM (by protocol); 300,000 compounds, 0.77% hits; NIH3T3-HGL HSE-luciferase, MG132-induced, luminescence 8 h; active compounds read low;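 active = more than half of replicate wells show activity change below -50%, luminescence cut by over half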;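 also: luciferase reports HSF-1 transcriptional activity via heat shock element; 0% = median of DMSO wells and -100% = zero luminescence signal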
HSP90 refold inh – HSP90 inhibitors, primary screen, cell lysate, luminescence; Heat shock protein HSP 90 (rabbit reticulocyte lysate; luciferase refolding); Rabbit reticulocyte lysate, luciferase refolding luminescence, 3 h; inhibition, % at 5.6 µM; 290,000 compounds, 0.91% hits; AID 1789, 2009;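 active = inhibition above the screen-wide mean plus 3 SD, computed separately per campaign, cut at about 16% in these data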;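 also: 0% = DMSO wells and 100% = 60 µM geldanamycin wells; inhibitors lower the luminescence because luciferase stays unfolded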
FXN GAA850 act – FXN promoter activators, primary screen, cell-based, luciferase luminescence, HEK293 lucGAA850; HEK293 lucGAA850 FXN promoter luciferase reporter, 24 h; percent of 10 µM SAHA response; activation, % at 6 µM; 360,000 compounds, 0.56% hits;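 active = activation above the average of all compounds screened plus 3 SD, cutoff fixed separately per campaign, cut at about 7.5% in these data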;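 also: 0% = DMSO wells and 100% = 10 µM SAHA wells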
PG9 Ab binder – binders of HIV-1 gp120 antibody PG9, primary screen, biochemical, TR-FRET | HIV-1 gp120 / PG9 antibody interaction | TR-FRET gp120-PG9 antibody binding | inhibition, % at 6.7 µM | 360,000 compounds, 0.43% hits | AID 624416, 2012; in the data active = inhibition above about 8.5%
GAA30 counter – GAA30 FXN promoter activators, confirmation, counter-screen for GAA850 frataxin promoter activator project, cell-based, luminescence, HEK293, lucGAA30, triplicate. shares compounds with FXN GAA850 act. HEK293 lucGAA30 FXN promoter luciferase, 24 h; DMSO = 0%, 5 µM ipriflavone = 100%. activation, % at 6 µM. 1,900 compounds, 66% hits. AID 588350, 2011;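 active = mean activation above the mean of solvent-only control wells plus 3 SD, cut at about 22% in these data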;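 also: counterscreen of GAA850 promoter hits where activity marks nonselective or luminescence artifacts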
FXN GAA850 conf – FXN GAA850 promoter activators in reporter cells, confirmation, cell-based, luminescence, HEK293 lucGAA850, triplicate; shares compounds with FXN GAA850 act; HEK293 lucGAA850 FXN promoter luciferase reporter, 24 h; 100% = activation by SAHA; activation, % at 6 µM; 1,900 compounds, 86% hits; AID 588351, 2011;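 active = mean activation above a set limit taken from the primary screen, cut at about 8% in these data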;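 also: 0% = DMSO wells and 100% = 10 µM SAHA wells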
* marks the source's active call; other numbers are inactive results; · = no result given; ! = a repeat was not active. In the library only some 3.4% were active in any assay of this set; here they are far more common.

SMILES	AI-2 QS mod	SMARCA2 activ	HSF1 inhib	HSP90 refold inh	FXN GAA850 act	PG9 Ab binder	GAA30 counter	FXN GAA850 conf
Cc1[nH]c2ccccc2c1C(=O)C(=O)N1CCCc2ccccc21	13	1	11	3	2	0	·	·
COc1ccc(C2N(c3ccc(Cl)cc3)C(=O)C3CCCN32)cc1 (stereo not drawn)	-9	2	2	-1	13*	-1	-5	3
CC(Nc1cc(N2CCNCC2)ccc1[N+](=O)[O-])c1ccccc1 (stereo not drawn)	33	3	8	2	8.5*	-2	12	7
COc1ccc(/C=C2\SC(=S)N(CCC(=O)Nc3ccc(O)cc3)C2=O)cc1	13	-2	2	1	-6	1	·	·
COc1cc(C2NC(=O)NC(C)=C2C(=O)OCc2ccccc2)ccc1O (stereo not drawn)	1	5	3	·	8.9*	1	-3	10*
CCN(CC)Cc1c(NC(=O)c2ccccc2)sc(C)c1C	10	3	15	-2	4	-4	·	·
O=C(CSc1nc(-c2ccc(F)cc2)cs1)N1CCOCC1	18	0	1	-1	8.1*	0	74*	27*
COC(=O)CN1C(=O)C(C)=C(c2ccc(C)cc2)S1(=O)=O	6	-4	-1	-2	13*	-2	26*	8.2*
CN(CC(=O)Nc1cccc(F)c1)C(=O)CCCN1C(=O)c2cccc3cccc(c23)C1=O	9	1	3	·	14*	1	30*	11*
COC(=O)[C@@]1(C)[C@H]2C(=O)N(Cc3ccccc3)C(=O)[C@H]2[C@H]2CN=C(SCc3ccc(C#N)cc3)N21	·	-2	·	·	13*	-1	22*	12*
COc1cc(-n2c(N)c(C(=O)NCc3ccco3)c3nc4ccccc4nc32)cc(OC)c1OC	5	2	14	2	1	2	·	·
O=C(Nc1ccccc1N1CCOCC1)c1cnccn1	15	1	-9	5	0	1	·	·
CC(=O)c1ccc(OCC(O)CN2CCN(Cc3ccc4c(c3)OCO4)CC2)cc1 (stereo not drawn)	16	3	-61*!	2	9.3*!	0	22*	6
Cc1n[nH]c(C)c1S(=O)(=O)N(CC(=O)NC1CCCC1)c1ccc(C(C)C)cc1	11	-2	1	-2	8.2*	0	21	9.5*
O=C(O)c1cc(-c2ccc3c(c2)OCO3)nc2ccc(Cl)cc12	-6	6	-3	4	4	0	·	·
COc1cc(-c2nnc(SCC(=O)NN=Cc3c[nH]c4ccccc34)n2-c2ccccc2)cc(OC)c1OC	·	-2	·	·	·	·	·	·
Nc1nc(N)nc(-c2cc(O)ccc2O)n1	·	1	·	·	-7	-2	·	·
CCCCN1C(=O)/C(=C/C=C2/CC(C)(C)CN2C)SC1=S	19	0	12	-5	8.6*	-1	95*	33*
COc1ccccc1-c1nc(-c2ccc(C)nc2OC)no1	0	4	15	-7	8.8*	0	121*	40*
CC(C)c1cc(C(=O)Nc2cc(Br)ccc2O)no1	20	-1	7	-2	9.9*	-1	97*	33*
C/C(=N\NC(=O)C(c1ccccc1)c1ccccc1)c1ccccn1	-3	-10	-2	5	9.6*	-2	-119	-35
COC(=O)c1nn(-c2cccc(C)c2)c2nnc(Cc3ccc(C)cc3)c(=O)n12	25	-2	-2	1	1	0	·	·
Cc1nnc(SCc2cccc3ccccc23)s1	0	2	8	0	7.6*	0	80*	29*
O=C(Cn1ncc(Cl)c(Cl)c1=O)N1CCN(S(=O)(=O)c2ccc3ccccc3c2)CC1	17	-13	61	-1	9.7*	-2	-63	16*
Cc1sc2nc(SCC(=O)NCc3cccs3)[nH]c(=O)c2c1C	30	1	9	3	2	0	·	·
SMILES	AI-2 QS mod	SMARCA2 activ	HSF1 inhib	HSP90 refold inh	FXN GAA850 act	PG9 Ab binder	GAA30 counter	FXN GAA850 conf
COc1ccc(C2=Nn3c(nnc3-c3ccccc3)SC2)cc1OC	0	3	-3	-9	9.5*	-1	22*	18*
CCCCC(=O)N(C)c1c(C)nc2ccc(C(=O)NCCN(C)C)cn12	·	-3	·	·	0	0	·	·
CN(C)S(=O)(=O)c1ccc(C(=O)OCC(=O)NCc2ccccc2)cc1	-26	-2	7	-2	-1	0	·	·
CCCNC(=O)C1(C)CCCN(Cc2ccc(C)cc2)C1 (stereo not drawn)	·	-2	·	·	-2	-1	·	·
Nn1c(SCC(=O)Nc2ccc(C(=O)O)cc2)nnc1-c1ccco1	·	0	·	·	·	·	·	·
Cc1ccc(-c2noc(-c3ccccc3F)n2)cc1	-2	3	30	-2	8.1*	-1	135*	45*
CN(C)c1ccc(NC(=O)C2C3C=CC(C3)C2C(=O)O)cc1 (stereo not drawn)	10	-2	-9	15	-2	-134	·	·
C=CCNCCCCOc1ccc(OCc2ccccc2)cc1	38	8	2	5	9.1*	-2	102*	49*
CC1(C)CC1C(=O)Nc1ccc([N+](=O)[O-])cc1Br (stereo not drawn)	13	0	-8	4	7.8*	1	18	7
O=C(O)/C=C/C(=O)NCc1cn(-c2ccccc2)nc1-c1cccc(Br)c1	1	-2	5	0	8.2*	0	30*	13*
CC(C)NC(=O)N[C@@H]1C[C@@H]2O[C@@H](CO)CC[C@@H]2O[C@@H]1CCc1ccc(-c2ccc(F)cc2)cc1	·	-4	·	·	·	·	·	·
CCOC(=O)c1c(-c2ccc(F)cc2)csc1NC(=O)C1CC=CCC1C(=O)O (stereo not drawn)	10	2	4	4	0	1	·	·
O=C1[C@H]2[C@@H](c3ccc(F)cc3)N3C(=O)N(c4cccc(Cl)c4)C(=O)[C@@]3(Cc3ccccc3)[C@H]2C(=O)N1C1CCCCC1	25	1	-3	·	9.3*	0	13	7

From PubChem
